Compounds with a hit are over-represented: about 1.3% of the library has one in this group of screens.
PriA SSB inh = K. pneumoniae PriA-SSBct interaction inhibition; AlphaScreen SSBct-PriA binding, biotinylated peptide; inhibition, % at 33 µM; 0.6% of 430,000 active; AID 1272365; in the data active = inhibition mostly above about 37%, no sharp cut-off; inactive = mostly below about 20%
CCHF vOTU inh-1 = blocks the CCHF virus ovarian tumor domain protease | CCHFV vOTU protease, Pep-AMC fluorescence | inhibition, % at 11.5 µM | 0.55% of 370,000 active | AID 651958
TcdB inh = blocks C. difficile toxin B glycohydrolase activity; TcdB glycohydrolase enzymatic assay, plate reader; inhibition, % at 9.99 µM; 0.24% of 350,000 active; in the data active = inhibition above about 10%
Target sequence (P18177 whole entry, looked up): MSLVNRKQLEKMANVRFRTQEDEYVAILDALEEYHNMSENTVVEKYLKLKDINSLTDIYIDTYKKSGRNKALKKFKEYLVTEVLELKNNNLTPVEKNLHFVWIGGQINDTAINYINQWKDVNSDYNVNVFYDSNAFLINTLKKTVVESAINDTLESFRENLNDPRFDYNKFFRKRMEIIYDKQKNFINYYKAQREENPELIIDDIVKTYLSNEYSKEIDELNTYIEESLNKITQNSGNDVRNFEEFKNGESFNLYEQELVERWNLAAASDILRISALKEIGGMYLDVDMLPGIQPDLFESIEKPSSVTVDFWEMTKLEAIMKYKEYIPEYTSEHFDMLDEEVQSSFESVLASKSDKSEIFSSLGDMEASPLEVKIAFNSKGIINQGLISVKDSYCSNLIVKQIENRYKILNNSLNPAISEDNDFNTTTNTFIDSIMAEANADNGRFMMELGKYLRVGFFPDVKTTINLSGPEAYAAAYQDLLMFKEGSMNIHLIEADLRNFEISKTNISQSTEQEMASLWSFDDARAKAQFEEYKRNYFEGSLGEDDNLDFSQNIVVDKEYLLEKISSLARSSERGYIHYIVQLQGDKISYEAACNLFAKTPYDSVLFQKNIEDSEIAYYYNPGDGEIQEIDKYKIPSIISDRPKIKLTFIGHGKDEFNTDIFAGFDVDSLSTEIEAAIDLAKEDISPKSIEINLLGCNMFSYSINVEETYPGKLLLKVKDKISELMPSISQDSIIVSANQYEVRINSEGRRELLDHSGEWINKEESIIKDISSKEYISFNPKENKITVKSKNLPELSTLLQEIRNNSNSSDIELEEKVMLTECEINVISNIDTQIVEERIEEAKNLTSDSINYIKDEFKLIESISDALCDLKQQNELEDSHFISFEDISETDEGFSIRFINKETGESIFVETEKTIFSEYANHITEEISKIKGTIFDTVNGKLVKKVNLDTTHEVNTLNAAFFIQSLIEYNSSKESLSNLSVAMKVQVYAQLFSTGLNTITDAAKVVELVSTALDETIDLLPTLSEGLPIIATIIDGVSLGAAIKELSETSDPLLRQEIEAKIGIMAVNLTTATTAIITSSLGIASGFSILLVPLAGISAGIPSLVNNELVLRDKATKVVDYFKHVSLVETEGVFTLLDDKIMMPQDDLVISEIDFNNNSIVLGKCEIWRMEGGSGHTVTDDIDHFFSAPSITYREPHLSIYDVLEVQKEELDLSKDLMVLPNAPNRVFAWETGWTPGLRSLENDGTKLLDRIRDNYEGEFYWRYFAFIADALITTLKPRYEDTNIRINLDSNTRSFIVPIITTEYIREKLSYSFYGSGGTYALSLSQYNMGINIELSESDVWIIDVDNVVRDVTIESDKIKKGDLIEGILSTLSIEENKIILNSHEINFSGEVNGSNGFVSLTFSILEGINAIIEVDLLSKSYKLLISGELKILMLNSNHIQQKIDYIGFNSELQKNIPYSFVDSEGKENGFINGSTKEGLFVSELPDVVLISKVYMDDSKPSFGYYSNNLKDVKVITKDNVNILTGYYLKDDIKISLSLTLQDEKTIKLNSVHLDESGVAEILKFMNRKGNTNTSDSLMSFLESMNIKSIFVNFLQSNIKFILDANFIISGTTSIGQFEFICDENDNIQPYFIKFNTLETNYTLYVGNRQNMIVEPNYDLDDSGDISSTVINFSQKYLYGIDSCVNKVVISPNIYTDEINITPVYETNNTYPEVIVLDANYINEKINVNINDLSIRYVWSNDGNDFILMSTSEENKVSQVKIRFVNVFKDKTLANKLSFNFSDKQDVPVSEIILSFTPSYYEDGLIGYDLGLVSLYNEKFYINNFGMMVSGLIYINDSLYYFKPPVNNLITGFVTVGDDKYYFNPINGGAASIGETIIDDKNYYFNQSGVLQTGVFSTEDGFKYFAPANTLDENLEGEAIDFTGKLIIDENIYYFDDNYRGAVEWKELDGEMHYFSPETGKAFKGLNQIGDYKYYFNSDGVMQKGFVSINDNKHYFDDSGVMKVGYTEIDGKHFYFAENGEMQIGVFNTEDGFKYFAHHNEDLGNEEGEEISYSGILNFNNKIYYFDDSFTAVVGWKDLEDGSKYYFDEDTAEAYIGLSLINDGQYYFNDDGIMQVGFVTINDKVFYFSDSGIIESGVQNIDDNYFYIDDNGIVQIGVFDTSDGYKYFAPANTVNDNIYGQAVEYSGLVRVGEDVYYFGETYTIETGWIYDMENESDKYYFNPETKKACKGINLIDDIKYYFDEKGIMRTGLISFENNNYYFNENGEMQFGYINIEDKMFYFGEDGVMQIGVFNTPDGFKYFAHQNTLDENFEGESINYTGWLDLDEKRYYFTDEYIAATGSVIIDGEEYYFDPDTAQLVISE
BH1578 lux ind = inducers of Vibrio cholerae quorum light production without autoinducers; V. cholerae BH1578 lux reporter, luminescence, 6 h; 0.16% of 350,000 active; AID 588436; activation, % at 18.7 µM; in the data active = activation mostly above about 9.7%, no sharp cut-off
VHR inh abs = blocks human VHR1 dual specificity phosphatase | recombinant VHR phosphatase, pNPP absorbance | 0.52% of 290,000 active | AID 1654 | P51452 | inhibition, % at 13.3 µM; in the data active = inhibition above about 50%
3CLpro inhibitor = SARS-CoV 3CLpro protease inhibition; inhibition, % at 6 µM; 0.14% of 290,000 active; recombinant SARS-CoV 3CLpro, quenched FRET peptide cleavage; AID 1706; in the data active = inhibition above about 12%
CCHF vOTU inh-2 = CCHFV vOTU protease inhibition, confirmation; shares compounds with CCHF vOTU inh-1; Recombinant CCHFV vOTU, Pep-AMC fluorescence; inhibition, % at 11.5 µM; 17% of 1,900 active; AID 686976
Each line names hits and unclear results; the compound was inactive in the other large screens (follow-up assays come after a bar, where shown); ! = not active in a repeat. Cut-off read from the data, not from the text of the source, unless noted: active = inhibition above about 30%; inactive = the rest.

O=c1cc(-c2ccc(O)cc2)oc2c(-c3c(O)cc(O)c4c(=O)cc(-c5ccc(O)cc5)oc34)c(O)cc(O)c12	none (no result: VHR inh abs, 3CLpro inhibitor)
O=C(Nc1ccc(F)c(C(F)(F)F)c1)c1cc(=O)[nH]cn1	none (no result: CCHF vOTU inh-1, TcdB inh, BH1578 lux ind, VHR inh abs, 3CLpro inhibitor)
O=c1c(O)c(-c2ccc(O)c(O)c2)oc2cc(O)cc(O)c12	CCHF vOTU inh-1 32 | CCHF vOTU inh-2 inactive
O=C(NCc1ccco1)C1CCN(S(=O)(=O)c2ccccc2C(F)(F)F)CC1	CCHF vOTU inh-1 31 (no result: VHR inh abs, 3CLpro inhibitor) | CCHF vOTU inh-2 inactive
O=C(NCCN1CCOC(c2ccccc2)C1)C(=O)NC1CCCCC1 (stereo unspecified)	none (no result: CCHF vOTU inh-1, TcdB inh, BH1578 lux ind, VHR inh abs, 3CLpro inhibitor)
O=C1c2ccccc2C(=O)N1C/C=C/c1ccccc1	none (no result: TcdB inh)
CN1CCC/C1=C/C=C1\SC(=S)NC1=O	CCHF vOTU inh-1 40.2 | CCHF vOTU inh-2 33.3
C=CC[C@H](CC(=O)N(CCO)Cc1ccccc1)C(=O)NCCOC(=O)[C@H](CC=C)CC(=O)OC(C)(C)C	none (no result: VHR inh abs, 3CLpro inhibitor)
CCCN1C(=O)C(C)(C)COc2cc(NS(=O)(=O)c3ccc(NC(=O)CC)cc3)ccc21	none (no result: CCHF vOTU inh-1, TcdB inh, BH1578 lux ind, VHR inh abs, 3CLpro inhibitor)
Cc1nc(C)c(C(=O)NCCCn2nc(-c3ccc(F)cc3)ccc2=O)s1	none (no result: CCHF vOTU inh-1, TcdB inh, BH1578 lux ind, VHR inh abs, 3CLpro inhibitor)
O=c1cccnn1CCCNS(=O)(=O)c1cc(C(F)(F)F)ccc1Cl	none (no result: CCHF vOTU inh-1, TcdB inh, BH1578 lux ind, VHR inh abs, 3CLpro inhibitor)
O=C(COc1ccc(Cl)cc1Cl)Nc1nc2ccc(S(=O)(=O)N3CCCC3)cc2s1	none (no result: CCHF vOTU inh-1, TcdB inh, BH1578 lux ind, VHR inh abs, 3CLpro inhibitor)
CCCCCCCCN1C(=O)[C@@H](CC(=O)N2CCN(C(=O)C3CC3)CC2)C[C@@]2(C(=O)OC)C1=C[C@H](C1CCCC1)O[C@@H]2C	CCHF vOTU inh-1 33 (no result: PriA SSB inh, BH1578 lux ind, VHR inh abs, 3CLpro inhibitor) | CCHF vOTU inh-2 inactive
COc1ccc(OC)c(NC(=O)CSc2nc(O)cc(=O)n2CC(C)C)c1	CCHF vOTU inh-1 32.5 (no result: VHR inh abs, 3CLpro inhibitor) | CCHF vOTU inh-2 inactive
CCC(CNc1cc(OC)cc2cccnc12)NC1CCCCC1 (stereo unspecified)	CCHF vOTU inh-1 110, VHR inh abs 54 | CCHF vOTU inh-2 102
COc1cc(N)c2ncccc2c1OC	CCHF vOTU inh-1 40 (no result: VHR inh abs, 3CLpro inhibitor) | CCHF vOTU inh-2 inactive
COC(=O)[C@]12C[C@H](CC(=O)NCc3cccc(C(F)(F)F)c3)C(=O)N(Cc3ccc(Cl)cc3Cl)C1=C[C@H](C1CCCC1)O[C@@H]2C	CCHF vOTU inh-1 32 (no result: PriA SSB inh, TcdB inh, BH1578 lux ind, VHR inh abs, 3CLpro inhibitor) | CCHF vOTU inh-2 inactive
CCn1nc(NS(=O)(=O)c2ccccc2[N+](=O)[O-])c2cc3ccc(C)cc3nc21	none (no result: CCHF vOTU inh-1, TcdB inh)
O=C(O)c1ccccc1-c1c2cc(I)c(=O)c(I)c-2oc2c(I)c(O)c(I)cc12	CCHF vOTU inh-1 36.6! (no result: VHR inh abs, 3CLpro inhibitor) | CCHF vOTU inh-2 38.6
O=C(O)c1cc(N2N=C(C(F)(F)F)/C(=C/C=C/c3ccco3)C2=O)ccc1Cl	CCHF vOTU inh-1 63.4 | CCHF vOTU inh-2 44.0
CC(c1ccco1)N(Cc1ccco1)C(=O)Nc1ccccc1 (stereo unspecified)	CCHF vOTU inh-1 34 (no result: TcdB inh) | CCHF vOTU inh-2 inactive
CCOc1ccc(-c2cc(N)n(S(=O)(=O)c3cccc4nsnc34)n2)cc1	none
O=C(CC1C(=O)NCCN1C(=O)Nc1ccc(C(F)(F)F)cc1)Nc1ccc(F)cc1 (stereo unspecified)	none
O=C(Cn1cc(COC(=O)c2c3ccccc3cc3ccccc23)nn1)c1ccc(O)cc1	CCHF vOTU inh-1 34.1 (no result: PriA SSB inh, BH1578 lux ind, VHR inh abs, 3CLpro inhibitor) | CCHF vOTU inh-2 inactive
CCOC(=O)COc1ccc(S(=O)(=O)N2CCN(c3ccccc3F)CC2)cc1	none (no result: TcdB inh)
O=C(NCC#CCOc1ccc2c(c1)OCO2)NCc1cccs1	none (no result: CCHF vOTU inh-1, TcdB inh, BH1578 lux ind, VHR inh abs, 3CLpro inhibitor)
CN(C)CC1CSCCCN1C(=O)CC(c1ccccc1)c1ccccc1 (stereo unspecified)	none (no result: CCHF vOTU inh-1, TcdB inh, BH1578 lux ind, VHR inh abs, 3CLpro inhibitor)
CC(C)C(=O)Nc1cccc(NC(=S)NC(=O)c2ccccc2Cl)c1	none (no result: TcdB inh)
COc1cc(OC)c(OC)cc1/C=C1/C(=O)N=C(N)N1C	none (no result: PriA SSB inh)
Cc1oc2c(cc(NS(=O)(=O)c3ccc(F)cc3)c3ccccc32)c1C(=O)O	CCHF vOTU inh-1 30 | CCHF vOTU inh-2 inactive
COc1ccccc1C(CCNCc1ccc(N(C)C)cc1)c1ccc(OC(C)C)cc1 (stereo unspecified)	CCHF vOTU inh-1 33 (no result: VHR inh abs) | CCHF vOTU inh-2 inactive

From PubChem BioAssay
